FXIa mix inh: FXIa protease inhibitors in compound pools, primary screen, biochemical, 10-compound mixtures | inhibition, % at 5 µM | actives 0.19% (n = 62,000) | purified FXIa, fluorogenic substrate, pooled mixtures;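 note: each value is inhibition by a whole ten-compound pool holding the compound; 0% = enzyme with no mixture and 100% = wells lacking enzyme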
D1 mod: D1 CRE-luciferase signal change, two-sided – cell-based, HEK293 D1, dopamine EC30, D1 allosteric modulator project, primary screen; D(1A) dopamine receptor (Homo sapiens), P21728; dopamine EC30 potentiation; actives deviate in either direction; B-score at 10 µM; actives 5.9% (n = 58,000); AID 641, 2007;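 active = luminescence count or its row- and column-corrected plate score outside the 99.7% band of the plate's sample wells, on either side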
TNAP act mid DEA: human TNAP enzyme activators, primary screen, biochemical, luminescent, intermediate phosphate acceptor level | Alkaline phosphatase, tissue-nonspecific isozyme (Homo sapiens), P05186 | purified TNAP, CDP-star luminescence, 100 mM DEA, 30 min; hits give high values; scale: 0 levamisole-inhibited, 1 vehicle-only enzyme | activation factor at 20 µM | 64,000 tested, under 10 active | AID 813, 2007;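 active = activation factor of at least 2 at 20 µM, relative to controls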
FXIIa mix inh: human factor XIIa inhibitors, primary screen, biochemical, pooled compound mixtures, fluorogenic substrate | purified FXIIa | AID 684, 2007 | actives 0.2% (n = 62,000) | inhibition, % at 5 µM | Coagulation factor XII (Homo sapiens), P00748;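 note: 0% = enzyme without compound and 100% = no enzyme blank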
Calb biofilm kill: clotrimazole potentiators killing Candida biofilms, primary screen, with clotrimazole, Alamar Blue. C. albicans biofilm + clotrimazole. inhibition, % at 6 µM. actives 0.14% (n = 85,000);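 active = inhibition above 20%; inactive = inhibition below 20%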;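 note: preformed 24 hr biofilms exposed to compound for 48 hr; 0% = biofilm without compound and 100% = blank killed by clotrimazole plus chlorhexidine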
HePTP inhibitor: inhibitors of human HePTP phosphatase, primary screen, biochemical, absorbance, leukemia target; recombinant HePTP phosphatase activity, OD absorbance; inhibition, % at 20 µM; actives 0.64% (n = 110,000); AID 521, 2006; in the data active = inhibition above about 50%;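 note: plate controls were vehicle for no effect and reference inhibitor for full effect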
Target sequence (P35236 whole entry, looked up): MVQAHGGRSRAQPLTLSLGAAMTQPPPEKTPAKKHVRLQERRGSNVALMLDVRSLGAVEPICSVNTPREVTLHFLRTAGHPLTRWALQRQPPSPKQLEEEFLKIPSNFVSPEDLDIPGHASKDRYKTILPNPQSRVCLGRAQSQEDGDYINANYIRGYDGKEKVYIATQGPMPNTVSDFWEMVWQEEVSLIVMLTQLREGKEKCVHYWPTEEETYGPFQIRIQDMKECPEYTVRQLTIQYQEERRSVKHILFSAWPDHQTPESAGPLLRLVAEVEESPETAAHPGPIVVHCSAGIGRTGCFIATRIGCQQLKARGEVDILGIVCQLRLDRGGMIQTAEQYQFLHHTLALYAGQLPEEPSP
* = called active by the depositor; . = no result shown. The entries come from a sample that favours hits as a whole. Cut-off read from the data, not from the text of the source, unless noted: active = inhibition above about 20% (passing the limit was not always enough); inactive = the rest.

SMILES	FXIa mix inh	D1 mod	TNAP act mid DEA	FXIIa mix inh	Calb biofilm kill	HePTP inhibitor
CSc1nc(N2CCOCC2)c2c3c(sc2n1)CCC3	-1	8.5*	0.9	4	2	-12
COc1ccc(-c2nnc(NC(=O)c3ccc(Cl)cc3)s2)cc1OC	.	.	.	.	.	10
O=C(NC1CCCCC1)NC1(C(=O)N2CCN3CCCC3C2)CCCCC1 (stereo unspecified)	4	-3*	1	12	.	7
O=C(Oc1cccc(/C=N/NC(=O)c2ccccn2)c1)c1cccc(F)c1	.	.	.	.	.	9
CC1CCc2c(sc(NC(=O)c3ccc(Cl)c(Cl)c3)c2C(N)=O)C1 (stereo unspecified)	.	.	.	.	.	105*
Cc1ccc(NC(=O)c2ccc(S(=O)(=O)NCC3CCCO3)cc2)cc1 (stereo unspecified)	-1	.	0.9	22*	2	-2
CN1CCN(S(=O)(=O)c2ccc(NC(=O)c3ccc(Br)s3)cc2)CC1	6	-3.9*	1	4	0	-5
CCOc1ccc(C(=O)Nc2ccc(NC(=O)c3ccco3)c(OC)c2)cc1[N+](=O)[O-]	.	.	.	.	.	104*
N#Cc1c(NC(=O)Cn2cnc3ccccc3c2=O)oc(-c2ccccc2)c1-c1ccccc1	2	-4.7*	1	10	9	4
COC(C(=O)NNC(=O)c1ccccc1Cl)c1ccccc1 (stereo unspecified)	.	.	.	.	.	1
O=C(CN1C(=O)/C(=C/c2ccccc2)SC1=S)Nc1cccc(C(=O)O)c1	.	.	.	.	.	52*
COc1cc(/C=N/NC(=S)Cc2ccccc2)cc(OC)c1OC	.	.	.	.	.	104*
Cc1cc(C)c2nc(N3CCCC(C(=O)N4CCC(C(N)=O)CC4)C3)sc2c1 (stereo unspecified)	2	-4.1*	1	-16	7	13
COc1ccc(OC)c(-n2c(O)c(C=Nc3ccccc3C)c(=O)[nH]c2=O)c1	.	.	.	.	.	-11
CC1CCc2nc(NC(=O)Cc3cccs3)sc2C1 (stereo unspecified)	4	-0.29	0.9	-5	-2	4
O=C(CCCCCN1C(=O)CCC1=O)Nc1ccc2c(c1)OCO2	5	0.69	1	23*	6	5
CO[C@H]1C=CO[C@@]2(C)Oc3c(C)c(O)c4c(O)c(c(C=NN5CCN(C)CC5)c(O)c4c3C2=O)NC(=O)C(C)=CC=C[C@H](C)[C@H](O)[C@@H](C)[C@@H](O)[C@@H](C)[C@H](OC(C)=O)[C@@H]1C	10	-0.37	0.8	15	30*	11
COc1cc(-c2nnc3ccc(C(F)(F)F)cn23)ccc1Oc1ccc([N+](=O)[O-])cc1	.	.	.	.	.	102*
CCOC(=O)N1CCN(C(=O)c2ccc(Cn3c(=S)[nH]c4cc5c(cc4c3=O)OCO5)cc2)CC1	3	-4.1*	0.9	-16	.	-2
c1ccc(CNn2c(N3CCOCC3)nc3ccccc32)cc1	10	-3.3*	0.9	3	3	4
COc1ccc(C(=O)NC(Oc2ccc(Cl)cc2)C(Cl)(Cl)Cl)cc1OC (stereo unspecified)	.	.	.	.	.	-1
Cc1ccc(S(=O)(=O)NCCCCCC(=O)N(C)C)cc1	1	-4.3*	1	12	6	-8
Fc1ccc(NC(=S)Nc2ccc(I)cc2)cc1	.	.	.	.	.	4
CCOc1ccccc1N(CC(=O)N1CCCCCC1)S(C)(=O)=O	7	-3.8*	1	8	5	-9
O=C(Nc1ccc(Br)cn1)c1ccccc1SCc1ccccc1	.	.	.	.	.	1
SMILES	FXIa mix inh	D1 mod	TNAP act mid DEA	FXIIa mix inh	Calb biofilm kill	HePTP inhibitor
Cc1ccc(C(=O)Nc2sc3c(c2C(=O)O)CCCCC3)o1	2	-3*	1	7	2	-9
COc1ccc(Cl)cc1NC(=O)c1cc2nc(-c3ccccc3)cc(C)n2n1	.	.	.	.	.	103*
CCN(CC)c1ccc(/C=N/NC(=O)CN(c2ccc(OC)cc2)S(=O)(=O)c2ccccc2)cc1	.	.	.	.	.	-8
CCn1ccc(C(=O)Nc2ccc(Cl)cn2)n1	7	-0.041	0.9	-14	8	1
O=C(CC1S/C(=N\N=C\c2cccs2)NC1=O)Nc1ccc(Cl)c(Cl)c1 (stereo unspecified)	.	.	.	.	.	4
CCC(=O)N1CCN(c2ccc(NC(=O)COc3ccccc3Cl)cc2)CC1	.	.	.	.	8	.
Cc1c(-c2ccc(Cl)cc2Cl)nc2ccccc2c1C(=O)NCc1ccc2c(c1)OCO2	.	.	.	.	.	103*
O=C(O)c1cccc2c1NC(c1ccc(Cl)cc1)C1CC=CC21 (stereo unspecified)	.	.	.	.	.	104*
O=C1CC(c2ccc(O)cc2)c2ccc3ccccc3c2N1 (stereo unspecified)	.	.	.	.	.	-3
Cc1cc(C)c(C#N)c(SCc2ccccc2)n1	.	.	.	.	5	.
COc1cccc2c3c(c(C)nc12)CC(C)O3 (stereo unspecified)	1	-3.4*	0.9	5	4	-1
COc1ccccc1C(=O)N1CCN(Cc2cc(OC)c(O)c(OC)c2)CC1	.	.	.	.	.	6
COc1ccc(CN2CCN(S(=O)(=O)c3ccccc3)CC2)cc1OC	.	.	.	.	.	-15
COc1cc2nc(SCC(=O)NCc3ccco3)n(Cc3ccc(Cl)cc3)c(=O)c2cc1OC	0	-3.8*	0.9	0	.	6
COc1ccc([N+](=O)[O-])cc1-c1ccc(C=C2C(=O)c3ccccc3C2=O)o1	.	.	.	.	.	-6
O=C1NN(c2ccccc2)C(=O)/C1=C/c1ccc([N+](=O)[O-])o1	.	.	.	.	.	103*
CC(=O)Nc1cc(OC(=O)c2ccco2)cc(OC(=O)c2ccco2)c1	25*	0.027	0.9	9	2	-4
Brc1ccc2c(c1)c1nc3ccccc3nc1n2CCN1CCOCC1	2	4.3*	0.9	-17	13	2
O=c1[nH]c(SC/C=C/c2ccccc2)nc2sc3c(c12)CCCC3	.	.	.	.	.	0
CCOc1cccc(C(=O)Nc2cc(-c3nc4cc(C)cc(C)c4o3)ccc2C)c1	.	.	.	.	.	3
O=C1/C(=C\c2ccco2)CC2CC1C/C(=C/c1ccco1)C2=O	.	.	.	.	.	102*
Cc1ccc(C)n1-c1ccc(CC(=O)O)cc1	.	.	.	.	.	102*
Cc1ccc(/C=C2\C(=O)NC(=S)N(c3ccc(Br)cc3C)C2=O)o1	.	.	.	.	.	87*
O=C1NC(=S)S/C1=C\c1ccc(-c2ccc(Cl)c(C(=O)O)c2)o1	.	.	.	.	.	101*
CC(C)COP(=O)(c1ccc(N(C)C)cc1)C(O)c1ccccn1 (stereo unspecified)	7	0.14	0.9	48*	7	4
CCOC(=O)c1c(C)nc2ncccn12	1	0.3	0.9	-19	8	-1
Cc1ccc2oc(C(=O)Nc3cccnc3)c(C)c2c1	.	.	.	.	.	1
O=C1/C(=C\c2ccc3c(c2)OCO3)C(c2ccccc2)=NN1c1ccccc1	.	.	.	.	.	4
